Here are results for 49 compounds from PubChem BioAssay AID720513 (Broad Institute, 2013).

About 480 (23%) of roughly 2,100 compounds were called active. Not shown: some 5% with an inconclusive outcome. A selection follows. Measured potencies and affinities stand elsewhere. Values without a mark were called inactive.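 How the source made its calls: active means fitted curve reaches 40% activation at or below the top valid concentration, in every replicate test; inconclusive means replicate tests disagree on the call; inactive means the rest, including activity in the opposite direction.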

A short description of this test: activators raising PGC1a acetylation in cells, dose response, cell-based, cherry-picked samples, set 6 (AID 720513).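 Further: cells made to overexpress flag tagged PGC1a plus GCN5 acetyltransferase by viral infection.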 To be noted: U2OS PGC1a acetylation AlphaLISA, overnight, 0 = neutral, -100 = inhibitor control; series mostly up to 19.5 µM; activation (acetylation increase): at the top concentration. (In general: Bead proximity is the source of the signal in Alpha formats.)
On to `CN(Cc1ccccc1)C(=O)c1ccc2c(c1)NC(=O)C(N1CCOCC1)S2` (centres undefined), for which the “activation (acetylation increase)” value is -37.4%. `CCCOc1ccccc1C1C(C(=O)OC)=CN(C(C)C)C=C1C(=O)OC`: the “activation (acetylation increase)” value was 8.53%. `CN(c1cccc(NS(=O)(=O)c2cccs2)c1)S(C)(=O)=O`: the “activation (acetylation increase)” value was 30.2%.

As to `CC(=O)c1ccccc1-c1csc2ncnc(Sc3nnnn3C)c12`, the “activation (acetylation increase)” value is 16.2% [at 10 µM]. Regarding `CCn1c(CNc2ccc(C)cc2)nnc1SCC(N)=O`, the “activation (acetylation increase)” value is 4.47%. Regarding `Cc1[nH]nc2ncc(C(=O)c3ccccc3O)cc12`, the “activation (acetylation increase)” value is -21.6%. In the case of `Cn1c(SCc2ccon2)nc2ccccc2c1=O`, the “activation (acetylation increase)” value was -6.71%.

In the case of `CNC[C@@H]1OCCCC[C@H](C)Oc2ccc(NS(=O)(=O)c3cccs3)cc2C(=O)N([C@H](C)CO)C[C@@H]1C`, the “activation (acetylation increase)” value was 0.588%.

Regarding `Cc1noc(C)c1NC(=O)N(C)C[C@@H]1OCCCC[C@@H](C)Oc2ccc(N(C)C)cc2C(=O)N([C@@H](C)CO)C[C@H]1C`, the “activation (acetylation increase)” value was -4.29%. The value for `CCCOc1ccc(/C=C/C(=O)O)cc1OC` was 5.41%; that for `COc1ccc(C(=C(CC(=O)O)C(=O)OC(C)(C)C)c2cc(OC)c(OC)c(OC)c2)cc1OC` was -5.87%; that for `CN(C)C(=O)C[C@H]1CC[C@H](NC(=O)C2CCC2)[C@@H](CO)O1` was 15.4%. In the case of `COc1ccc2cc3c(N)nn(C(=O)c4ccccc4Cl)c3nc2c1` it was -23.1%. In the case of `CCc1c(C)nc(SCC(=O)Nc2ccc3c(c2)OCCO3)[nH]c1=O` it was -2.04%.

For the compound `COc1ccc(NCc2nnc(SCC(=O)Nc3cc(C)cc(C)c3)o2)cc1`, the “activation (acetylation increase)” value was 21.1%.

Take `CCN1C(=O)c2cccc3c(S(=O)(=O)Nc4ccccn4)ccc1c23`: the “activation (acetylation increase)” value was 17.1%. Take `Cc1ccc(O)c(NC(=O)c2ccc3c(c2)C(=O)N(CC(C)C)C3=O)c1`: the “activation (acetylation increase)” value is 4.64%. In the case of `CCN1CCN(C(=O)c2c(-c3c(F)cccc3Cl)noc2C)CC1` it was -1.69%. With `C[C@H](CO)N1C[C@H](C)[C@H](CN(C)C(=O)NC2CCCCC2)Oc2cc(C#Cc3ccc(F)cc3)ccc2S1(=O)=O`, the “activation (acetylation increase)” value was -65.8%. In the case of `Nc1ccccc1-c1ccn[nH]1`, the “activation (acetylation increase)” value is 0.587%. The value for `CC1=NN(C(=O)c2ccc(C)cc2)C(O)(C(F)(F)OC(F)(F)F)C1` (centres undefined) was 11.7%; that for `O=C(c1ccco1)N1N=C(c2ccc(Cl)cc2)CC1(O)C(F)(F)F` (centres undefined) was -31.7%; that for `COc1ccc(C(C)(O)c2nc(-c3cccc(O)c3)cs2)cc1` (centres undefined) was -1.9%. Regarding `COc1ccc(-c2ccc(CCC(=O)O)n2NC(=O)c2ccc(C(C)(C)C)cc2)cc1`, the “activation (acetylation increase)” value was -0.816%. On to `O=C(Nc1ccc(F)cc1)N[C@H]1C=C[C@H](CC(=O)N2CCCCC2)O[C@H]1CO`, for which the “activation (acetylation increase)” value is 26.6%.

`CCSc1ccccc1C(=O)NCCCn1ccnc1`: the “activation (acetylation increase)” value was 5.32%.

Turning to `COc1cccc(-c2cc(C(=O)NCCCn3ccnc3)no2)c1`, the “activation (acetylation increase)” value was 33.2%. Regarding `Cc1ccccc1-c1nc(C(=O)NCC2CCCO2)cc2c1[nH]c1ccccc12` (centres undefined), the “activation (acetylation increase)” value is -55.2%. Take `C[C@@H]1CN([C@@H](C)CO)S(=O)(=O)c2ccc(-c3ccc(F)cc3)cc2O[C@H]1CN(C)C(=O)C1CCCCC1`: the “activation (acetylation increase)” value was -61.4%. The value for `C#CCN(C[C@@H]1[C@@H](OC(=O)NC2CCCC2)[C@@H](OC(=O)NC2CCCC2)Cn2c(=O)ccc(=O)n21)S(=O)(=O)c1ccc(C)cc1` was -92%; that for `O=C1N(Cc2ccccc2)Cc2ccccc2[C@@H]2OC(c3ccc(OCCCO)cc3)=N[C@]12Cc1ccccc1` was 1.25%; that for `CCCC#Cc1ccc2c(c1)O[C@@H](CN(C)C(=O)C1CC1)[C@@H](C)CN([C@@H](C)CO)S2(=O)=O` was 3.55%.

As to `COC(c1ccccc1)c1nnc(CCC(=O)N(C)C(C2CC2)C2CC2)o1` (centres undefined), the “activation (acetylation increase)” value was -12.5%. On to `COCC(=O)NCc1nc2ccccc2n1Cc1ccccc1F`, for which the “activation (acetylation increase)” value is -16.1% [at 10 µM].

As to `COCCNC(=O)C(c1ccc(F)cc1)N(Cc1ccco1)C(=O)CCC(=O)Nc1nccs1` (centres undefined), the “activation (acetylation increase)” value was 6.62%. With `COc1ccc2cc3cc(C(=O)NCc4cccs4)oc3nc2c1`, the “activation (acetylation increase)” value is -4.04%. As for `CCCCn1nc(NC(=O)c2cccs2)c2cc3ccccc3nc21`, the “activation (acetylation increase)” value is 54.1%. The value for `CN(C)c1ccc(C(=O)NC2(N3CCC3=O)CCCC2)cc1` was 29%; that for `CCOC(=O)N1CCN(C(=O)c2cc(Cl)c(Cl)cc2C(=O)O)CC1` was -24.4%; that for `Clc1ccc(CSc2nnc(-c3cccnc3)n2Cc2ccco2)c(Cl)c1` was 38.7%. `CCOC(=O)C1=C(C)N=c2s/c(=C\c3cccc(OCC(=O)O)c3)c(=O)n2C1c1ccccc1OC` (centres undefined): the “activation (acetylation increase)” value is 22.3%. As to `C[C@H](CO)N1C[C@H](C)[C@H](CN(C)Cc2ccc(C(=O)Nc3ccccc3N)cc2)Oc2c(NC(=O)c3cnccn3)cccc2C1=O`, the “activation (acetylation increase)” value is -22.5%. The value for `Cc1noc(C)c1S(=O)(=O)Nc1cccc2c1O[C@@H](CN(C)Cc1ccncc1)[C@@H](C)CN([C@@H](C)CO)C2=O` was -8.63%; that for `C[C@@H]1CN([C@H](C)CO)C(=O)c2cc(NS(=O)(=O)c3ccc(F)cc3)ccc2O[C@H]1CN(C)Cc1ccc(C(F)(F)F)cc1` was 13.5%; that for `C[C@H](CO)N1C[C@H](C)[C@@H](CN(C)Cc2ccc(C(F)(F)F)cc2)Oc2ccc(NS(=O)(=O)c3ccc(F)cc3)cc2C1=O` was 8.36% [at 21 µM].

On to `C[C@@H]1CN([C@H](C)CO)C(=O)c2cc(NC(=O)Cc3ccccc3)ccc2O[C@@H]1CN(C)Cc1ccncc1`, for which the “activation (acetylation increase)” value is -2.98%.

For the compound `COc1ccc(CN(C)C[C@H]2Oc3c(NC(=O)CCCCCC(=O)Nc4ccccc4N)cccc3C(=O)N([C@H](C)CO)C[C@@H]2C)cc1`, the “activation (acetylation increase)” value is 9.2% [at 21 µM].

As to `C[C@H]1CN([C@@H](C)CO)C(=O)c2cccc(NC(=O)C3CCCCC3)c2O[C@H]1CN(C)Cc1ccc(C(=O)Nc2ccccc2N)cc1`, the “activation (acetylation increase)” value was 264% [at 10 µM]. The value for `Cc1noc(C)c1NC(=O)Nc1cccc2c1O[C@H](CN(C)Cc1ccc(Oc3ccccc3)cc1)[C@H](C)CN([C@@H](C)CO)C2=O` was -33.3%.
